PubChem BioAssay
Where “and” joins values, the source holds several entries; their conditions need not be identical. Equal entries are not always repeated. Calls of active or inactive are those of the source.

What was measured:
[1] = test system: PRMT1 (protein arginine N-methyltransferase 1); experiment: small molecules binding arginine methyltransferase PRMT1 – biochemical, small-molecule microarray, 635 nm fluorescence, primary screen (AID 1088); details: higher = more signal;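 also: binding of Prmt1 protein to compounds spotted on small-molecule microarray slides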
[2] = growth effects on S. cerevisiae YJM789 – YJM789 clinical isolate, OD600, 24 h, basal, primary screen (AID 1089); details: higher = more signal, called active from +8 up or from −8 down unless noted;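 also: growth of clinical yeast isolate S. cerevisiae YJM 789 seeded 1000 cells per well; test concentration not given here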
[3] = S. pombe growth modifiers, basal conditions – strain 972, OD600, 24 h, no modulator, primary screen (AID 1090);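 also: basal condition with compound alone and no growth modifier present; test concentration not given here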; details: S. pombe 972 growth; higher = more signal, called active from +8 up or from −8 down unless noted
[4] = budding yeast growth modifiers under rapamycin – strain BY4716, OD600, 96 h, primary screen (AID 1091); also: test concentration not given here; details: S. cerevisiae BY4716 + rapamycin; higher = more signal, called active from +8 up or from −8 down unless noted
[5] = target: Torsin-1A-interacting protein 2 (Homo sapiens) (UniProt Q8NFQ8); experiment: small molecules binding lysate-expressed LULL1 – cell lysate, human LULL1 lysate, 635/667 nm fluorescence, primary screen (AID 1092); details: small-molecule microarray, hLULL1 lysate binding, 635 nm fluorescence; higher = more signal;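 also: probe is lysate of COS7 cells overexpressing human LULL1; score merges per-feature 667 nm fluorescence with signal-to-noise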
Chain of Torsin-1A-interacting protein 2 (Homo sapiens) (Q8NFQ8 whole entry, looked up): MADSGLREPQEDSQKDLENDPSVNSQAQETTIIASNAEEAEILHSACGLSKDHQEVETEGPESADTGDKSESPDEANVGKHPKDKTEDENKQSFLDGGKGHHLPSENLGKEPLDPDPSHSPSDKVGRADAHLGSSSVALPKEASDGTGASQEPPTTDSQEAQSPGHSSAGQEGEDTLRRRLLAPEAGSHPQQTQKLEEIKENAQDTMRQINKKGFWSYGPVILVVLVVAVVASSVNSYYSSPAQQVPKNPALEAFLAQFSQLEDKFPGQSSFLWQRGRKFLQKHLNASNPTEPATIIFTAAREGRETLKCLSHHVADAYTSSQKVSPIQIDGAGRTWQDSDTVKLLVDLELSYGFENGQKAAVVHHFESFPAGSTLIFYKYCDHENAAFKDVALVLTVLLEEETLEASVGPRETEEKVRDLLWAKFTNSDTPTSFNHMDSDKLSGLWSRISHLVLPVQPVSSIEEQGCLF

[6] = optical density change of DRC41 E. coli – strain DRC41, OD650, 24 h, E. coli filamentation project, primary screen (AID 1093);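 also: MC1000 strain lacking acrAB efflux and sulA so SOS filamentation is blocked; test concentration not given here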; details: E. coli DRC41 growth; higher = more signal, called active from +8 up or from −8 down unless noted
[7] = probe aLefty2 binding to arrayed compounds – biochemical, biotinylated probe, 635/667 nm fluorescence, primary screen (AID 1094); details: higher = more signal; small-molecule microarray, probe aLefty2, fluorescence unless noted;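 also: score merges spot fluorescence near 667 nm with spot signal-to-noise ratio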
[8] = test system: Noggin (protein binding on small-molecule microarray); experiment: small molecules binding Noggin protein – biochemical, 635/667 nm fluorescence, primary screen (AID 1095); details: 635 nm fluorescence, higher = more signal;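 also: score merges 667 nm feature fluorescence with signal to noise over triplicate slides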
[9] = target: Neurogenic locus notch homolog protein 3 (Homo sapiens) (UniProt Q9UM47); experiment: small molecules binding NOTCH3 protein – biochemical, 635/667 nm fluorescence, primary screen (AID 1096); details: small-molecule microarray, 635 nm fluorescence, higher = more signal
Chain of Neurogenic locus notch homolog protein 3 (Homo sapiens) (Q9UM47 whole entry, looked up): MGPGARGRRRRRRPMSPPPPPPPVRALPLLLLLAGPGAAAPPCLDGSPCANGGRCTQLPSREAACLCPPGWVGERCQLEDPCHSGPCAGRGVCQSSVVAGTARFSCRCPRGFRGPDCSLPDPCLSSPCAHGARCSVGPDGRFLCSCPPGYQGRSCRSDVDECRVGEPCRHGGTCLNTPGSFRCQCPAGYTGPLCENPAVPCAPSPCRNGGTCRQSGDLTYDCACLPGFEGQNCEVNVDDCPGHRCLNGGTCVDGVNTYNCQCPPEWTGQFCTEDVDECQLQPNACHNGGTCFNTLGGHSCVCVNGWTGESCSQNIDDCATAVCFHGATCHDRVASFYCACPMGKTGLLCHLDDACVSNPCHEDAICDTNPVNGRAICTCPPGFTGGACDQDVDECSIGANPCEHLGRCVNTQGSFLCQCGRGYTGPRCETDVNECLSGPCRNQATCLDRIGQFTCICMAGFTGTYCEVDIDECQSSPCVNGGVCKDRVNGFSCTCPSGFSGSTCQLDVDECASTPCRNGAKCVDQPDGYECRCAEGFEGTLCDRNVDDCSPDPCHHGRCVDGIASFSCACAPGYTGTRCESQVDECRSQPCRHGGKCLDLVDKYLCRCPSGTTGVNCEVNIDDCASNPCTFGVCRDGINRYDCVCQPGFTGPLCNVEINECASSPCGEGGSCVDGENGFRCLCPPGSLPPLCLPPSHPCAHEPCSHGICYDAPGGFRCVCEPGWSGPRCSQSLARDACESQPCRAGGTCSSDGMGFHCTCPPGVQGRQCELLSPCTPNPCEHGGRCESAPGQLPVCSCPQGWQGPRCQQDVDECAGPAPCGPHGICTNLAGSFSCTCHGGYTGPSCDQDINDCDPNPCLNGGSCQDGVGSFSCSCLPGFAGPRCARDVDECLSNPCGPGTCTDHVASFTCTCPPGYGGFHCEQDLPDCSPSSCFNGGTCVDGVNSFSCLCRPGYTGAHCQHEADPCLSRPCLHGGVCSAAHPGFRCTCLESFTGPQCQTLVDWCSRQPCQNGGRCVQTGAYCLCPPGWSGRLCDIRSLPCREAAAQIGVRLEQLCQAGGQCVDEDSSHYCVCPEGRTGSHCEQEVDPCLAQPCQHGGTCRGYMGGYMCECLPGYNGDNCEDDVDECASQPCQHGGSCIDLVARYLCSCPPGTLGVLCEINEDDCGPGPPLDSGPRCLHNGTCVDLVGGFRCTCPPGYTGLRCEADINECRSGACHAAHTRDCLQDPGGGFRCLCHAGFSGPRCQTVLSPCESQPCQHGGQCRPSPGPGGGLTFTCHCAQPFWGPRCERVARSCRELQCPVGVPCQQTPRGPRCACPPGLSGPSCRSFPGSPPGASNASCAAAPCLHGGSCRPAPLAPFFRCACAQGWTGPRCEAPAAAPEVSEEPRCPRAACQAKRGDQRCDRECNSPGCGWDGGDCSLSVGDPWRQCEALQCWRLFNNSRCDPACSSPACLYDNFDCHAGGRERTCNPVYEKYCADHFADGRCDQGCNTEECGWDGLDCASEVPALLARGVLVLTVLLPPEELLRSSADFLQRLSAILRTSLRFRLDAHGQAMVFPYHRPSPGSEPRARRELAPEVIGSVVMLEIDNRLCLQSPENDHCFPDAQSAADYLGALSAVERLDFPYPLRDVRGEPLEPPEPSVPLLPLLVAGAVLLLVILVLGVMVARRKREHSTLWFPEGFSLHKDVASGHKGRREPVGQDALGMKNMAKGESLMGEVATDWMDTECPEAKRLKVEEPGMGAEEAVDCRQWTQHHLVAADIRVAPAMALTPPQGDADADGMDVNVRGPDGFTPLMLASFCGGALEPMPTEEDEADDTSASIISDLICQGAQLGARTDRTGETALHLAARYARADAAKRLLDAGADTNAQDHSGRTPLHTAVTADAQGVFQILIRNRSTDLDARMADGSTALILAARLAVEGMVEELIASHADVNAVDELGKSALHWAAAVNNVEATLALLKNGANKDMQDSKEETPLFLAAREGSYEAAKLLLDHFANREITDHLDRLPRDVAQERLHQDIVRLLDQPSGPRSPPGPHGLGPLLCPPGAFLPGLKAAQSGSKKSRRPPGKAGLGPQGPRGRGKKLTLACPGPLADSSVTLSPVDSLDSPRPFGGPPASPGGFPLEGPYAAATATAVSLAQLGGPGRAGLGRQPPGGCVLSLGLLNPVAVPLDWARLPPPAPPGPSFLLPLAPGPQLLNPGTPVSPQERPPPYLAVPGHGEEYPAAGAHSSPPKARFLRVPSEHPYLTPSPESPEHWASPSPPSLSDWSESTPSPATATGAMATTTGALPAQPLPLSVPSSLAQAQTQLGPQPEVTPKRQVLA

[10] = probe aEGFR binding to arrayed compounds – biochemical, biotinylated probe, 635/667 nm fluorescence, primary screen (AID 1097); details: higher = more signal; small-molecule microarray, probe aEGFR, fluorescence unless noted;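 also: probe is a biotinylated anti-EGFR antibody binding compounds printed on slides; score combines fluorescence near 667 nm and signal to noise of each spot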
[11] = test system: Plasmodium falciparum Sir2 (PF13_0152, Sir2A); experiment: Plasmodium falciparum Sir2A binding compounds – biochemical, small-molecule microarray, 635 nm fluorescence, primary screen (AID 1098); details: fluorescence 635 nm, higher = more signal;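 also: score merges spot fluorescence intensity with its signal-to-noise ratio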
[12] = probe aDKK1 binding to arrayed compounds – biochemical, biotinylated probe, 635/667 nm fluorescence, primary screen (AID 1099); details: higher = more signal; small-molecule microarray, probe aDKK1, fluorescence unless noted;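 also: score merges 667nm spot fluorescence with signal to noise across triplicate slides; reference of the scale not given here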
[13] = probe aCHRDL2 binding to arrayed compounds – biochemical, biotinylated probe, 635/667 nm fluorescence, primary screen (AID 1100); details: higher = more signal; small-molecule microarray, probe aCHRDL2, fluorescence unless noted
[14] = change in splice reporter luminescence, either direction, cell-based, HEK293, spliceosome inhibition project, primary screen (AID 1101); details: HEK293 splicing luciferase reporter, 24 h; higher = more signal, called active from +8 up or from −8 down unless noted;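 also: HEK293 cells carrying a splicing-competent luciferase reporter gene; test concentration not given here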
[15] = target: Fibroblast growth factor 10 (Homo sapiens) (UniProt O15520); experiment: compounds binding fibroblast growth factor 10 – biochemical, small-molecule microarray, 635 nm fluorescence, primary screen (AID 1102); details: FGF10 binding, fluorescence 635 nm, higher = more signal
Chain of Fibroblast growth factor 10 (Homo sapiens) (O15520 whole entry, looked up): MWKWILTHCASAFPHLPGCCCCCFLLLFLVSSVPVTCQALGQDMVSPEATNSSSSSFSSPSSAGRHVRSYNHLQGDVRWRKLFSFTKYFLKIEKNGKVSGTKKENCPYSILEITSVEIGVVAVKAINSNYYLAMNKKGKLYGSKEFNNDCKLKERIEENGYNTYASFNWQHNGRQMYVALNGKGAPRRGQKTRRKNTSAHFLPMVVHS

[16] = test system: glycogen synthase kinase-3 (GSK3A per assay name; protocol says GSK3B); experiment: compounds binding glycogen synthase kinase-3 – biochemical, small-molecule microarray, 635 nm fluorescence, GSK3A, primary screen (AID 1103); details: fluorescence 635 nm, higher = more signal; also: the record names both GSK3A and GSK3B
[17] = target: Epidermal growth factor receptor (Homo sapiens) (UniProt P00533); experiment: compounds binding epidermal growth factor receptor – biochemical, small-molecule microarray, 635 nm fluorescence, primary screen (AID 1104); details: EGFR binding, higher = more signal;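 also: score merges 667 nm emission intensity with spot signal to noise over triplicate slides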
Chain of Epidermal growth factor receptor (Homo sapiens) (P00533 whole entry, looked up): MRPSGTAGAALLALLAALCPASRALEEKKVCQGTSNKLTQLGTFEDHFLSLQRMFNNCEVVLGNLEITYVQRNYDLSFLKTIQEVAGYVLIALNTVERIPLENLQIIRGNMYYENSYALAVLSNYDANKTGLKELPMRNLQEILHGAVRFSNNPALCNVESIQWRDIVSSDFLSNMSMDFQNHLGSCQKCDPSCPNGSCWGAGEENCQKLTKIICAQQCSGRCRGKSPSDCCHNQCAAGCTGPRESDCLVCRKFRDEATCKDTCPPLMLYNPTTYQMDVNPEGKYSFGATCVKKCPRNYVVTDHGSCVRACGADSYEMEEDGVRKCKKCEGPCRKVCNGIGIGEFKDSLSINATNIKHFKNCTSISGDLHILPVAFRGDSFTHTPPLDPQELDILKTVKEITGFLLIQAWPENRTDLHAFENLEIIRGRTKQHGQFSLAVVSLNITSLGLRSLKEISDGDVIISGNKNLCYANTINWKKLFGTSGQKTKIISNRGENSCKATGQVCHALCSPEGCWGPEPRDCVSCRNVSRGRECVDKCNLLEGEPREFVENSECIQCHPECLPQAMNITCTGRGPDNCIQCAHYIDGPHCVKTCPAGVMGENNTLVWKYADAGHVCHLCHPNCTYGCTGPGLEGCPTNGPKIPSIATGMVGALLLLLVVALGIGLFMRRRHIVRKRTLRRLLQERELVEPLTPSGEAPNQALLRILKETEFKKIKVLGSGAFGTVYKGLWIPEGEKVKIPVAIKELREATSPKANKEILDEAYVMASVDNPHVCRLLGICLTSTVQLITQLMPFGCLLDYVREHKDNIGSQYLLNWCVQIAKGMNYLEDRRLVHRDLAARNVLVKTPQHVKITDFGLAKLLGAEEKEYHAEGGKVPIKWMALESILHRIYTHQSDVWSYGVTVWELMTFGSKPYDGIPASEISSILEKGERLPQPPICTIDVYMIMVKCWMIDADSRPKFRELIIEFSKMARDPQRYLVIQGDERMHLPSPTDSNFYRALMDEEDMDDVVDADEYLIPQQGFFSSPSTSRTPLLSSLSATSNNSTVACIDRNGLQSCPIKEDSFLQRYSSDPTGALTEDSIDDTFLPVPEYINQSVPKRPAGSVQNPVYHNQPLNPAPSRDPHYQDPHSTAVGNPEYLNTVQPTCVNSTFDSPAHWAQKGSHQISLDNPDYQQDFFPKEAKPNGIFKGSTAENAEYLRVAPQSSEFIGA

[18] = target: Follistatin-related protein 3 (Homo sapiens) (UniProt O95633); experiment: compounds binding follistatin-related protein 3 – biochemical, small-molecule microarray, 635 nm fluorescence, primary screen (AID 1105); details: FSTL3 binding, higher = more signal;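 also: score merges emission near 667 nm and signal to noise per printed spot across three slides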
Chain of Follistatin-related protein 3 (Homo sapiens) (O95633 whole entry, looked up): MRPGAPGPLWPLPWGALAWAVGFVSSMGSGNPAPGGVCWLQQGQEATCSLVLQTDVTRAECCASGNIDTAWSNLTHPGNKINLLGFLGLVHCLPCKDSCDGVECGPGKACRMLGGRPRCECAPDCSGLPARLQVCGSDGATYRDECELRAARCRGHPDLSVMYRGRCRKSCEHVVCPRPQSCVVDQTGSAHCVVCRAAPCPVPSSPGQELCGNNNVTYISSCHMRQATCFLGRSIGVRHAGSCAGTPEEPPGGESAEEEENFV

[19] = target: Dickkopf-related protein 1 (Homo sapiens) (UniProt O94907); experiment: small molecules binding DKK1 protein – biochemical, small-molecule microarray, 635 nm fluorescence scan, primary screen (AID 1106); details: higher = more signal;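 also: score merges emission near 667 nm with signal to noise over three replicate slides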
Chain of Dickkopf-related protein 1 (Homo sapiens) (O94907 whole entry, looked up): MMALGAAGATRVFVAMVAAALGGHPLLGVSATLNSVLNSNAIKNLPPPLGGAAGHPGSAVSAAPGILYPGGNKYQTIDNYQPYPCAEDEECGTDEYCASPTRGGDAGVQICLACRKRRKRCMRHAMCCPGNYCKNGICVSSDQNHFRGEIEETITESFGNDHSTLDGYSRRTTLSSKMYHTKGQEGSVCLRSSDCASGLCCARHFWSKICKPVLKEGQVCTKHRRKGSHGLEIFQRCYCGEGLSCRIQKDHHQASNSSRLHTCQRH

[20] = test system: Inhibin beta A chain (activin A); experiment: small molecules binding activin A – biochemical, small-molecule microarray, 635 nm fluorescence scan, primary screen (AID 1107); details: INHBA, higher = more signal;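 also: mouse activin A protein probed at 4.33 µg/mL on printed slides; score merges bound-protein fluorescence near 667 nm with spot signal-to-noise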

SMILES	composite z-score [1]	z-score [2]	z-score [3]	z-score [4]	composite z-score [5]	z-score [6]	composite z-score [7]	composite z-score [8]	composite z-score [9]	composite z-score [10]	composite z-score [11]	composite z-score [12]	composite z-score [13]	z-score [14]	composite z-score [15]	composite z-score [16]	composite z-score [17]	composite z-score [18]	composite z-score [19]	composite z-score [20]
CCCc1cc2c(n1Cc1ccc(C)cc1)C(C)C1CN(C(=O)c3ccccc3)C(C)(C(=O)OC)C21 (stereo not given)	0.0451	-1.78 (inactive)	0.625 (inactive)	-0.689 (inactive)	3.08	-0.694 (inactive)	1.02	-0.366	1.11	0.834	-0.232	1.69	1.46	-3.92 (inactive)	1.15	0.0952	0.234	1.12	-0.0627	1.28
C[C@H]1O[C@H]2C3=C(C(=O)[C@@H]4O[C@@H]4[C@@H]3O)[C@@H]1[C@@H]1[C@@H](C)OC=C3[C@@H](O)[C@H]4O[C@H]4C(=O)[C@]312	-1.42	-1.16 (inactive)	-0.568 (inactive)	-0.584 (inactive)	-0.697	-0.529 (inactive)	-0.166	-0.394	-1.62	-0.0238	-0.373	-0.416	-0.399	-1.89 (inactive)	-0.131	-0.572	-0.132	-0.727	0.133	0.38
COC(=O)[C@H]1[C@H](c2ccccc2)C(=O)[C@]2(O)c3ccccc3O[C@@]12c1ccccc1	-0.371	-1.36 (inactive)	-0.83 (inactive)	-0.713 (inactive)	0.582	0.0043 (inactive)	-0.267	0.372	0.667	-0.12	0.219	-0.291	-0.463	-1.58 (inactive)	0.37	0.423	0.437	0.419	0.314	-0.228
C=C(CC1(CNP(=O)(c2ccccc2)c2ccccc2)CC1)c1ccccc1	-0.683	0.0836 (inactive)	1.79 (inactive)	-0.165 (inactive)	1.98	0.0375 (inactive)	-0.0934	-0.682	-0.343	-0.0493	1.34	0.19	0.752	-0.937 (inactive)	0.213	-0.383	0.187	-0.77	-0.542	1.16
COC(=O)[C@@]1(Cc2ccc(F)cc2)[C@H]2c3cc(C(=O)N(C)C)[nH]c3C[C@H]2CN1C(=O)c1ccccc1	-0.128	0.531 [setting not given] (inactive)	0.0211 [setting not given] (inactive)	0.229 [setting not given] (inactive)	3.23	-0.152 [setting not given] (inactive)	0.153 [setting not given]	-0.512	-0.388	-0.0573 [setting not given]	0.878	0.588 [setting not given]	0.826 [setting not given]	-0.825 [setting not given] (inactive)	0.554	-0.275	-0.157	-0.589	-0.503	0.938
CCCc1cc2c(n1Cc1ccco1)C(C)C1CN(C(=O)c3ccccc3)C(C)(C(=O)OC)C21 (stereo not given)	0.254	-0.0941 (inactive)	-0.154 (inactive)	0.444 (inactive)	2.03	-0.773 (inactive)	0.849	0.025	1.09	0.337	1.16	1.6	1.52	1.76 (inactive)	0.505	1.02	0.437	0.715	0.512	1.57
OCc1ccc(C2=CC(C3CC3)N(Cc3sc4ccccc4c3Cl)CC2)cc1 (stereo not given)	1.56	-0.102 (inactive)	-5.01 (inactive)	1.47 (inactive)	1.55	-1.09 (inactive)	-0.0416	0.448	0.68	-0.0493	1	0.0931	0.274	-0.747 (inactive)	0.458	0.979	0.417	0.48	0.8	1.04
CC1N(P(=O)(c2ccccc2)c2ccccc2)CC(O)(c2ccccc2)CC12CC2 (stereo not given)	0.453 and -1.07	0.401 (inactive) and -2.96 (inactive)	0.614 (inactive) and -1.46 (inactive)	0.973 (inactive) and 0.0418 (inactive)	3.87 and 3.05	-0.476 (inactive) and -0.172 (inactive)	0.084 and 0.644	-1.15 and -1.06	-1.14 and -0.154	-0.0565 and 0.174	0.639 and 0.752	-0.135 and 1	0.938 and 1.14	0.255 (inactive) and -4.15 (inactive)	-0.115 and 0.145	-0.0785 and -0.283	-0.678 and 0.158	-1.67 and -0.931	-0.657 and -0.814	0.388 and 1.1
CCOC(=O)[C@H]1CC=C2C(=O)Oc3ccccc3[C@@H]21	-0.162	-1.73 (inactive)	-5.83 (inactive)	-1.99 (inactive)	1.55	-0.0576 (inactive)	-0.134	-1.09	0.0681	-0.174	-0.283	-0.295	0.521	-0.0119 (inactive)	-0.375	-0.45	-0.695	-0.77	-1.06	0.0965
CN1CCc2nc(CO)c(CO)cc2C1	-0.121	0.909 (inactive)	0.772 (inactive)	1.47 (inactive)	0.277	0.077 (inactive)	-0.0912	0.543	0.765	0.0668	-0.0844	0.0703	-0.445	0.261 (inactive)	0.297	0.702	0.514	0.51	0.323	-0.0175
CCc1cc2c(nc1CC)CCN(CCC(C)=NOC)C2	0.766	0.259 (inactive)	-1.54 (inactive)	-0.21 (inactive)	0.839	-0.0797 (inactive)	0.327	0.601	0.0855	0.0631	0.0885	-0.112	0.662	0.0386 (inactive)	0.179	0.344	0.961	0.763	0.755	1.66
C=C(CC1(C(C)NP(=O)(c2ccccc2)c2ccccc2)CC1)c1ccccc1 (stereo not given)	0.144	-1.47 (inactive)	-5.37 (inactive)	-3 (inactive)	3.44	-0.74 (inactive)	-0.119	-0.344	0.673	-0.135	0.742	0.364	0.803	-4.59 (inactive)	0.623	0.0363	-0.636	-0.0868	-0.237	0.853
COC(=O)C1(C)C=C2C(=C(C)C(=O)C2C)CN1 (stereo not given)	-0.289	0.957 (inactive)	0.437 (inactive)	1.14 (inactive)	-0.132	-1.5 (inactive)	-0.0175	-1	-1.2	-0.139	-0.656	0.859	0.944	0.522 (inactive)	-0.618	-0.623	-0.885	-0.729	-0.706	1.11
COC(=O)[C@H]1[C@@H](O)[C@@]2(O)c3c(OC)cc(OC)cc3O[C@@]2(c2ccc(OC)cc2)[C@@H]1c1ccccc1	0.002	-0.543 (inactive)	-2.36 (inactive)	0.118 (inactive)	0.485	0.449 (inactive)	-0.221	0.782	0.708	-0.0714	0.373	-0.193	-0.482	-1.89 (inactive)	0.384	0.586	0.628	0.554	0.962	0.0587
CCCc1cc2c(n1CCO)C(C)C1CN(C(=O)c3ccccc3)C(C)(C(=O)OC)C21 (stereo not given)	-0.147	-0.28 (inactive)	1.08 (inactive)	0.158 (inactive)	2.94	-0.0807 (inactive)	0.851	-0.562	0.386	0.427	0.677	1.76	1.57	-1.08 (inactive)	0.0807	-0.181	-0.362	0.0815	-0.369	1.24
COc1cc2c(cc1O)C(C)N(C)CC2 (stereo not given)	-0.474	0.051 (inactive)	-2.28 (inactive)	-1.65 (inactive)	0.0713	0.891 (inactive)	0.0914	-0.19	-0.245	0.0841	-0.528	0.0766	0.34	0.844 (inactive)	-0.0182	-0.951	-0.855	-0.205	-0.227	0.953
